This is one part of a sample in which hits are shown more often than they occur.
BLM inh = Bloom syndrome helicase (human) inhibition. 0.2% of 350,000 active. recombinant BLM DNA unwinding, fluorescence dequenching. Potency, µM (titrated, usually from 56.1 µM), for the others: at the top dose activity change, negative = inhibition, hits mostly inhibitors. P54132;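 note: plate controls were vehicle for no effect and no enzyme for full effect; nearly all actives have a fitted effect of over 35% in size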
KDM4E inh = inhibitors of human JMJD2E histone demethylase | JMJD2E catalytic domain, FDH-coupled NADH fluorescence (FDH is formaldehyde dehydrogenase) | Potency, µM (titrated, usually from 57.1 µM), inactives show at the top dose activity change, negative = inhibition, hits mostly inhibitors | 1.6% of 230,000 active; active = well fitted inhibition curve with a large enough effect, not every such curve was filed as active; inconclusive = small, poorly fitted or top-dose-only effect, or another doubt; inactive = no such curve, though single readings can be large or run the other way;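 note: 0% = wells with enzyme and -100% = buffer wells without enzyme; nearly all actives have a fitted effect of over 50% in size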
L3MBTL1 inh = blocks human L3MBTL1. Q9Y468. AlphaScreen L3MBTL1–H3K9me1 peptide binding. Potency, µM (titrated, usually from 57.1 µM), for inactives: at the top dose activity, negative = inhibition, most hits filed as inhibitors. 0.66% of 230,000 active. AID 485360; note: nearly all actives have a fitted effect of over 60% in size
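L3MBTL1 (50 nM) pre-complexed 30 min with biotinylated H3(1-15)K9me1 peptide (75 nM), then compounds added for 30 min at room temperature; AlphaScreen streptavidin donor/nickel chelate acceptor beads (10 ug/mL final) read after 30 min dark incubation.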
APEX1 inh = inhibitors of human APE1 endonuclease | P27695 | recombinant APE1, TAMRA/BHQ-2 abasic DNA cleavage fluorescence | Potency, µM (doses to about 65.8 µM), inactives show top-dose activity change, negative = inhibition, usual class: inhibitors | 0.35% of 350,000 active | AID 2517;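 note: plate controls were vehicle for no effect and reference inhibitor for full effect; nearly all actives have a fitted effect of over 55% in size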
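Quantitative HTS: incision of a TAMRA/BHQ-2 double-stranded substrate bearing a tetrahydrofuran abasic site by 0.75 nM APE1 raises fluorescence. Substrate 50 nM final, added after 15 min compound preincubation at room temperature; progress as third-minus-first kinetic read difference.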
GCN5L2 inh = blocks human GCN5L2 histone acetyltransferase; GCN5L2 HAT assay, ThioGlo1 CoA-SH fluorescence; 0.21% of 390,000 active; Potency, µM (top dose mostly 58.9 µM), for the others: at the highest dose activity change, negative = inhibition, most hits filed as inhibitors; Q92830
Target sequence (Q92830 whole entry, looked up): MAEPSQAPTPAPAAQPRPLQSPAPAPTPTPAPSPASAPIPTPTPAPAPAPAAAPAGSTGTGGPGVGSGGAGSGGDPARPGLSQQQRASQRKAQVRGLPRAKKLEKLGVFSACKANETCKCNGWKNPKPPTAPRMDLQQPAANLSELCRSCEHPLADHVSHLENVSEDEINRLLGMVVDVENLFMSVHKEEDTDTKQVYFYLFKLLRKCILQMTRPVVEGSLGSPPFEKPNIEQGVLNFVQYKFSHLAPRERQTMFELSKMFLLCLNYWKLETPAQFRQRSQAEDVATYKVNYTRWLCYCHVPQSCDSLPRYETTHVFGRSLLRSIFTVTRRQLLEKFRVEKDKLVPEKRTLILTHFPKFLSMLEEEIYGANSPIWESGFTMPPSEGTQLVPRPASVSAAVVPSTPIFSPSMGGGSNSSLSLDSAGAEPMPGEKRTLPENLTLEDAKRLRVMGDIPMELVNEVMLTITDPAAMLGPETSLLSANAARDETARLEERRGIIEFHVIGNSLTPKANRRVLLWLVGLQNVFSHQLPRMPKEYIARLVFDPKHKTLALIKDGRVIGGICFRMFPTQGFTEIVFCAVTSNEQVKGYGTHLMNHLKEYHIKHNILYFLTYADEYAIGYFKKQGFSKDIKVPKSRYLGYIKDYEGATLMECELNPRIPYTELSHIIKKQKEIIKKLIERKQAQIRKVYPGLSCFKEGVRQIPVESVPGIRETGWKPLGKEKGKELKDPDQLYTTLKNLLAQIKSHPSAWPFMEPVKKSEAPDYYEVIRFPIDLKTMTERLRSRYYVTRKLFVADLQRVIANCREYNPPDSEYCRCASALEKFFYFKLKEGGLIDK
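Preincubate 20nM GCN5L2 with compound 15 min, RT → add 50uM ThioGlo1 + 75uM H3(1-25) + 70uM acetyl-CoA → read fluorescence 0 and 20 min. Primary qHTS; fluorescent artifacts likely.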
RECQ1 helicase = RECQ1 (human) helicase inhibition | RECQ1 DNA unwinding, red fluorescence kinetic read | Potency, µM (titrated, usually from 57.3 µM), for the others: at the highest dose activity, negative = inhibition, hits mostly inhibitors | 0.54% of 240,000 active | AID 2549;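 note: plate controls were vehicle for no effect and no enzyme for full effect; nearly all actives have a fitted effect of over 30% in size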
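50 nM RECQ1T1 preincubated 15 min with compound in Tris pH 8.0 buffer with MgCl2, DTT, Tween-20 and 2.5 ug/ml poly(dI-dC); started with 200 nM TAMRA/BHQ-2 forked duplex and 2 mM ATP. Unwinding read as fluorescence (525/598 nm), two reads 2 h apart.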
Numbers without * were called inactive; i = inactive; u = inconclusive; x = not tested or not shown; ! = repeats disagree; [ ] = dose if it differs, or a comment. Unless noted, calls come from the whole dose curve; as a rule, active = well fitted curve in the direction sought with a large enough effect; inconclusive = small, poorly fitted or top-dose-only effect, or another doubt; inactive = no such curve, though single readings can be large; an effect the other way counts as inactive or inconclusive. Unless noted, % is set by controls: 0 for no effect and ±100 for the full control effect; potency is the fitted concentration of half-maximal effect.

SMILES	BLM inh	KDM4E inh	L3MBTL1 inh	APEX1 inh	GCN5L2 inh	RECQ1 helicase
COc1ccc(-c2cc(C)no2)cc1S(=O)(=O)Nc1cccc(C(F)(F)F)c1	-2%	x	x	x	-3%	x
O=C(O)CCCCCn1c(SCC(=O)N2CCCC2)nc2ccsc2c1=O	2%	4%	2%	-5%	-25%	-8%
CCSc1nc(N)c(C#N)c(-c2ccco2)c1C#N	-2%	u	14%	u	-2%	6%
COc1ccc(/C=N\NC(=O)c2cc(O)c(O)c(O)c2)cc1CN1CCN(c2ccc(F)cc2)CC1	-17%	4µM*	-26%	u	-6%	-5%
CC(C)CCNC(=O)c1cc(-c2ccco2)nc2ccccc12	0%	u	x	-3%	1%	i
Cc1ccc(C)c(NC(=O)CSc2nc3nc(-c4cccs4)cc(C(F)(F)F)c3c(=O)[nH]2)c1	-8%	u	x	2%	-3%	-5%
CCOc1ccc(Nc2nc(NCCN3CCOCC3)nc(OC)n2)cc1	-2%	-1%	x	-1%	-5%	-10%
Nc1ccc2c(c1)C/C(=C/c1ccco1)C2=O	u	u	28µM*	u	u	-25%
Cc1ccc(NC(=O)C(c2ccc(Cl)cc2)N2CCCCC2)cc1 (centres undefined)	-12%	2%	2%	13%	2.2µM*	i
Cc1ccnc(NC(=S)N2CCN(c3cccc(C(F)(F)F)c3)CC2)c1	-9%	x	x	30%	-9%	x
CCC1C/C(=C/c2ccco2)C(=O)/C(=C/c2ccco2)C1 (centres undefined)	-19%	-19%	32µM*	u	1%	u
COc1ccc(C2Nc3ccc4ccccc4c3-c3c2c(=O)oc2ccccc32)cc1 (centres undefined)	-14%	3.2µM*	x	-2%	21%	6%
CN(C)c1ccc(/C=C/c2ccc3ccccc3n2)cc1	-4%	22µM*	39%	-5%	-8%	1%
CC(C)c1ccccc1NC(=O)CNCCc1ccc(C(F)(F)F)cc1	-15%	3.2µM*	x	u	16%	-1%
Cc1sc2c3ccsc3ccc2[n+]1C	-7%	25µM*	x	12%	u	-6%
CC(C)NC(=O)c1cnc2sc(N3CCCCCC3)nn2c1=O	-5%	x	x	x	-21%	x
CSc1ccc(NC(=O)N2CCC(C(=O)c3ccc(F)cc3)CC2)cc1	-3%	x	x	4%	0%	x
O=Nc1ccc(O)c2ncccc12	-15%	25µM*	u	-5%	0%	-19%
c1csc(CNc2ncnc3ccc(-c4ccc5c(c4)OCCO5)cc23)c1	x	x	0%	15%	-14%	x
Cn1nnnc1N=N/C(=N/Nc1ccccc1)c1ccccc1	-3%	u	2.8µM*	3%	-7%	-10%
Cc1ccc(S(=O)(=O)OCC2CN3C(CCC(C)C3c3ccc(Br)cc3)C(=O)O2)cc1 (centres undefined)	-2%[12.4 µM]	x	x	12%[12.4 µM]	x	13%[11.5 µM]
NCC(=O)N[C@@H](CCCN=C(N)N)C(=O)NCC(=O)N[C@@H](CCC(=O)O)C(=O)N[C@@H](CO)C(=O)O	0%	x	x	-4%	-4%	10%
Cc1nc(SCC(=O)c2ccccc2)c(C#N)c(-c2ccco2)c1C(=O)NCc1ccco1	25µM*	-4%	u	-6%	-21%	i
O=S1(=O)[C@H]2C[C@@H]3C=C[C@@]2(CN1Cc1ccc(F)cc1)O3	1%	x	-1%	33%	1%	x
O=C(CSCc1cc(=O)c2cc(F)ccc2[nH]1)Nc1ccccc1Cl	1%	x	x	x	-4%	x
SMILES	BLM inh	KDM4E inh	L3MBTL1 inh	APEX1 inh	GCN5L2 inh	RECQ1 helicase
COc1ccc(-c2cc3ccc(O)cc3oc2=O)cc1	-6%	x	x	-21%	32µM*	x
CCOc1ccccc1N=NC1C(=O)N(C(N)=S)N=C1C (centres undefined)	-5%	x	x	67%	19%	x
Cc1ccc2c(c1)c(CC(NC(=O)c1ccccc1Oc1ccccc1)C(=O)O)cn2C(=O)OCc1ccccc1 (centres undefined)	-18%	x	x	-6%	10µM*	u
CCN1C(C)=C(C(=O)OC)C(c2ccccc2)N2C(=O)[C@@]3(C(=O)OC)O[C@@]12C1C(=O)CCCC13 (some centres undefined)	1%[12.4 µM]	x	x	-10%[12.4 µM]	x	0%[11.5 µM]
CC(=O)c1cc2c(cc1N/C(=N/S(=O)(=O)c1ccc(F)cc1)c1ccccc1)OCO2	0%	x	x	x	0%	x
Cc1ccc(O)c(NC2=C(Cl)C(=O)N(Cc3ccccc3)C2=O)c1	-16%	22µM*	u	-11%	-7%	-17%
CC[C@]12c3[nH]c4cc(CCC(=O)N(C)C)ccc4c3CCN1C(=O)[C@@H](CC(=O)NCCCN(C)C)C[C@@H]2C(=O)N1CCN(C(=O)C2CC2)CC1	x	x	4%	2%	2%	x
COc1ccccc1CNC(=O)c1c(O)c2cc(OC)c(OC)cc2[nH]c1=O	-2%	3.5µM*	0%	5%	-7%	-6%
COc1cc(SSc2cc(OC)cc([N+](=O)[O-])c2N)c(N)c([N+](=O)[O-])c1	0%	2.5µM*	x	-1%	16µM*	-5%
NC(=O)CSc1nnc(-c2ccccc2)c(-c2ccccc2)n1	-3%	x	x	9%	3%	x
CCCCOP(=O)(c1ccc(N(C)C)cc1)C(O)c1cccnc1 (centres undefined)	-2%	2%	1%	-4%	-10%	-7%
C=C(C)C(O)/C=C/c1ccc(C)cc1 (centres undefined)	-5%[12.4 µM]	x	x	2%[12.4 µM]	x	i[11.5 µM]
COc1cc(OC)cc(C(=O)Oc2c(CN3CCOCC3)cc(Cl)c3cccnc23)c1	-2%	-15%	25µM*	2%	1%	13%
CC1(OC(=O)CCc2ccccc2)C(=O)C=C2C=C(c3ccc(C#N)cc3)N(CC3CC3)C=C2C1=O (centres undefined)	-6%[12.4 µM]	u	x	-3%[12.4 µM]	-4%	11%[11.5 µM]
Nc1ccc(OC(=O)Nc2ccc(O)cc2)cc1	u	18µM*	x	u	-6%	-14%
Clc1ccc(Nc2nc(N3CCOCC3)nc(N3CCOCC3)n2)cc1Cl	0%	x	x	-21%	-12%	x
COc1cc([N+](=O)[O-])cc(/C=N/NC(=O)Cn2nc(C)cc2C)c1O	0%	7.1µM*	u	2%	-10%	2%
COCc1ccc(O)c2ncccc12	-1%	10µM*	x	0%	-6%[0.501 µM]	-1%
CCOC(=O)c1ccc(NC(=S)N(CCCN2CCN(CC)CC2)Cc2cccs2)cc1	-1%	4%	u	3%	-8%	-2%
